Measured values from the supplement of paper PMC4894684.
Structures can show the parent of a compound that is named as a salt. ± gives the standard deviation of the averaged measurements.

System: Toxoplasma gondii RH (in HFF)
Assay: parasite growth relative to the screen mean (all compounds = 100%); higher = less inhibition of parasite growth
Conditions: 5 µM; 72 h; oxygen 21 %
Outline: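 Library compounds, held as 10 mM DMSO stocks, were pinned to 5 µM final onto confluent human foreskin fibroblasts in 96-well plates. The cells were infected within 2 h with RH β-Gal–GFP Toxoplasma (MOI 1:5), grown 72 h at 21% O2, and assayed for parasite number by CPRG β-Gal using in-plate standard curves. Growth is reported relative to the screen mean, in which all compounds = 100%, averaged over two screens, and CellTiter-Blue checked uninfected host-cell viability.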

Row | Structure (SMILES) | parasite growth [%]
1 | CCCCNC(=O)[C@@H]1Cc2ccccc2N1C(=O)[C@@H](N)CC [Butabindide oxalate] | 130 ± 7.7
2 | Cn1cc(C(=O)OCC2CCN(CCNS(C)(=O)=O)CC2)c2ccccc21 | 123 ± 3.8
3 | Cn1ccc2cc3c(cc21)CCN3C(=O)Nc1cccnc1 | 121 ± 17
4 | Nc1c(Br)cc(Br)cc1CN[C@H]1CC[C@H](O)CC1 [Ambroxol hydrochloride] | 136 ± 3.2
5 | CN1c2cc3c(cc2N=C(c2ccc(C(=O)O)cc2)c2ccccc21)C(C)(C)CCC3(C)C | 61.4 ± 34
6 | COc1cc(COc2cc(N)c(Cl)cc2C(=O)CCC2CCN(CCNS(C)(=O)=O)CC2)cc(OC)c1 | 28.1 ± 16
7 | c1ccc(C(NCc2cccnc2)(c2ccccc2)c2ccccc2)cc1 | 48.8 ± 13
8 | Fc1ccc(C(c2ccc(F)cc2)N2CCN(C/C=C/c3ccccc3)CC2)cc1 [Flunarizine dihydrochloride] | 56.3 ± 12
9 | CN1CCC[C@@H]1Cc1c[nH]c2ccc(CCS(=O)(=O)c3ccccc3)cc12 [Eletriptan hydrobromide] | 126 ± 18
10 | CCOCC(O)COc1ccc(NC(=O)CC[S+](C)C)cc1 (stereo not drawn) [Suplatast tosylate] | 75 ± 16
11 | OC(CNCC(O)C1CCc2cc(F)ccc2O1)C1CCc2cc(F)ccc2O1 (stereo not drawn) [Nebivolol hydrochloride] | 46 ± 23
12 | c1ccc2cc(C3=NCCN3)ncc2c1 [BU 226 hydrochloride] | 126 ± 3.6
13 | CN1CCC(=C2c3ccccc3C=Cc3ccccc32)CC1 [Cyproheptadine hydrochloride] | 12.1 ± 16
14 | CCCn1c(=O)c(C)cn2nc(N)nc12 | 145 ± 2.1
15 | CNc1cc(OC)c(C(=O)NC2CCN(Cc3ccccc3)C2C)cc1Cl (stereo not drawn) [Nemonapride] | 95.4 ± 2.2
16 | Oc1cc2c(c(Cl)c1O)CCNCC2c1ccccc1 (stereo not drawn) | 103 ± 32
17 | O=c1c(-c2ccc(O)cc2)coc2cc(O)cc(O)c12 [Genistein] | 148 ± 28
18 | OC(c1ccccc1)C1CCN(CCc2ccccc2)CC1 (stereo not drawn) | 70.7 ± 12
19 | CC(C)NC[C@H](O)COc1cccc2[nH]ccc12 [(S)-(-)-Pindolol] | 127 ± 20

Row | Structure (SMILES) | parasite growth [%]
20 | Nc1[nH]nc2nc3ccccc3nc12 | 142.8 ± 0.82
21 | COc1cc2nc(N3CCN(C(=O)C4CCCO4)CC3)nc(N)c2cc1OC (stereo not drawn) [Terazosin hydrochloride] | 122 ± 12
22 | COCCOC(=O)C1=C(C)NC(C)=C(C(=O)OC(C)C)C1c1cccc([N+](=O)[O-])c1 (stereo not drawn) [Nimodipine] | 117 ± 13
23 | NS(=O)(=O)c1nn2cc(-c3ccccc3)nc2s1 | 108 ± 28
24 | Nc1nccc(-c2ccc3noc(-c4ccc(Cl)cc4)c3c2)n1 [PIM 1 Inhibitor 2] | 69.9 ± 15
25 | O=C(Nc1cccc2cccnc12)c1ccc(N2C(=O)[C@@H]3[C@H](C2=O)[C@@H]2C=C[C@H]3C2)cc1 [endo-IWR 1] | 113 ± 21
26 | NC(=O)c1ccc2[nH]ccc2c1 | 91.2 ± 12
27 | Cc1nn(-c2ccccc2)c(C)c1C=NN1CCN(Cc2ccccc2)CC1 | 141 ± 26
28 | COc1ccccc1N1CCN(CCCCN2C(=O)c3ccccc3C2=O)CC1 [NAN-190 hydrobromide] | 133 ± 11
29 | COc1ccc(-c2nc(C(=O)N3CCN(C)CC3)sc2-c2ccc(OC)cc2)cc1 | 112 ± 21
30 | CN(CC[C@@H](Oc1ccc(-c2ccccc2)cc1)c1ccc(F)cc1)CC(=O)O [ALX 5407 hydrochloride] | 136 ± 5.8
31 | CN/C(=N\CCSCc1nc[nH]c1C)NC#N [Cimetidine] | 118 ± 10
32 | CCCCn1c(=O)c2[nH]c(C34CC5CC(CC3C5)C4)nc2n(CCCO)c1=O | 101 ± 16
33 | Nc1cc(N2CCCCC2)nc(N)[n+]1[O-] [Minoxidil] | 111 ± 13
34 | CC(Cc1ccc(O)c(O)c1)(NN)C(=O)O [(S)-(-)-Carbidopa] | 147 ± 34
35 | CN1CCN(C(=O)c2nc3ccc(Cl)cc3[nH]2)CC1 | 133 ± 14
36 | C1CCC(N=C(NC23CC4CC(CC(C4)C2)C3)N2CCOCC2)CC1 | 100 ± 31
37 | O=c1ncccn1[C@@H]1O[C@H](CO)[C@@H](O)[C@H]1O [Zebularine] | 119 ± 12
38 | CC(C)CC(NC(=O)OCC1c2ccccc2-c2ccccc21)C(=O)O (stereo not drawn) | 59.8 ± 23
